# Bioassay records as filed in PubChem.
# Sampled rows, rich in hits. Any-hit rate of the full collection: about 2.4%.
# Pol eta inh: DNA polymerase eta (human) inhibition; Q9Y253; recombinant Pol eta, fluorescent DNA replication assay; Potency, µM (titrated, usually from 114 µM), for the others: at the top dose activity change, negative = inhibition, most hits filed as inhibitors; 1.2% of 390,000 active; further: on the % scale 0 is the no-effect control and ±100 the full control effect
#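 Pol eta at 10 nM preincubated with compounds 15 min at room temperature; reaction started with fluorescent substrate (50 nM final) and read kinetically at 0 and 10 min.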
# Pol iota inh: inhibitors of human DNA polymerase iota; Q9UNA4; Pol iota fluorescent replication assay, 10 min; Potency, µM (titrated, usually from 115 µM), inactives show at the highest dose activity, negative = inhibition, most hits filed as inhibitors; 1% of 390,000 active; AID 588590
#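 Fluorescent replication assay read twice, at 0 min and 10 min after adding 50 nM (final) substrate. Enzyme (10 nM) and compounds were first incubated 15 min at room temperature; enzyme-free buffer wells were negative controls.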
# POLB inh: inhibitors of human DNA polymerase beta; P06746; Pol beta primer extension/strand displacement, fluorescence kinetic; Potency, µM (highest dose often 114 µM), for the others: at the top dose activity change, negative = inhibition, actives largely listed as inhibitors; 1.3% of 340,000 active; further: on the % scale 0 is the no-effect control and ±100 the full control effect
#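 Values derive from four-parameter Hill fits of normalized kinetic data: reads at 0 and 10 min following addition of 50 nM substrate to 10 nM Pol beta preincubated 15 min with compound.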
# FEN1 inh: blocks human flap endonuclease 1 | AID 588795 | 0.35% of 390,000 active | Recombinant FEN1 flap cleavage, fluorescence, 15 min | Potency, µM (series often up to 114 µM), inactives show at the highest dose activity change, negative = inhibition, usual class: inhibitors | P39748; further: on the % scale 0 is the no-effect control and ±100 the full control effect; nearly all actives have a fitted effect of over 65% in size
#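 FEN1 at 10 nM, compound pretreatment for 15 min (room temperature), 50 nM final substrate to initiate; endpoint reads at 0 and 15 min; DMSO-only plates used as vehicle background.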
# Pol kappa inh: DNA polymerase kappa (human) inhibition. purified Pol kappa, fluorescent DNA synthesis assay, 10 min. 0.53% of 400,000 active. Q9UBT6. AID 588579. Potency, µM (titrated, usually from 107 µM), for the others: at the highest dose activity, negative = inhibition, most hits filed as inhibitors; further: on the % scale 0 is the no-effect control and ±100 the full control effect
#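 Activity was followed as the change in fluorescence between reads at 0 and 10 min after starting the reaction with 50 nM substrate. Beforehand, 10 nM polymerase had been preincubated with compound for 15 min at room temperature.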
# WRN helicase inh: WRN helicase (human) inhibition | WRN helicase unwinding, fluorescent forked duplex, kinetic | Potency, µM (series often up to 114 µM), for inactives: at the top dose activity change, negative = inhibition, usual class: inhibitors | 0.46% of 360,000 active | AID 651768; further: on the % scale 0 is the no-effect control and ±100 the full control effect; nearly all actives have a fitted effect of over 55% in size
#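 Screening of the MLSMR collection measured strand separation of a quenched forked DNA duplex (100 nM) by 20 nM WRN with 2 mM ATP, all final. Compounds were preincubated with enzyme 15 min at room temperature.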
# An asterisk follows results filed as active; ? = inconclusive; . = not tested or not shown; ! = a repeat was not active; [ ] = remark or other dose. The call rests on the fitted dose curve; in most records, active means well fitted curve in the direction sought with a large enough effect; inconclusive means small, poorly fitted or top-dose-only effect, or another doubt; inactive means no such curve, though single readings can be large; an effect the other way counts as inactive or inconclusive. Potency means the concentration at half of the fitted maximal effect.
SMILES,Pol eta inh,Pol iota inh,POLB inh,FEN1 inh,Pol kappa inh,WRN helicase inh
Cc1oc(C)c2c(=O)ccc3c(c12)OC(N)=C(C#N)C3c1ccc(F)cc1 (configuration not stated),?,?,20µM*,-22%,?,-34%
O=C(COC(=O)c1n[nH]c2ccccc12)NC(=O)NC12CC3CC(CC(C3)C1)C2,?,-45%,35µM*,4%,-8%,-11%
CCCCC[C@H](O)/C=C/C1=C(CCCCCCC(=O)O)C(=O)CC1,25µM*,45µM*,?,-3%,50µM*!,?
Cc1ccnc(N2C(=O)c3ccccc3C2Nc2cccc(C)c2C)c1 (configuration not stated),-17%,1%,-13%,-16%,3%,2%
N#CC1=C(N)n2c(s/c(=C\c3cccs3)c2=O)=C(C#N)C1c1cccs1 (configuration not stated),45µM*,?,?,?,?,-11%[11.6 µM]
O=C1c2ccccc2C(=O)C2OC12 (configuration not stated),.,.,71µM*,.,.,.
COc1cc(NCCCCCCN)c2ncccc2c1OC,45µM*,11µM*,.,?,-10%,50µM*
NS(=O)(=O)c1ccc(-c2ccc(/C=C3\SC(=S)N(C4CCS(=O)(=O)C4)C3=O)o2)cc1 (configuration not stated),-5%,4%,7%,-20%,-7%,-9%
CC(=O)N1c2ccc(S(=O)(=O)NCC3CCC(C(=O)NC4CCC(C)CC4)CC3)cc2CC1C (configuration not stated),-2%,9%,2%,4%,-3%,3%
CCOC(=O)Nc1cc2c(c(N)n1)N=C(c1ccccc1)CN2,?,?,.,?,-24%,56µM*
CCc1ccc(CNC(=O)c2cc3c(s2)-c2ccccc2OC3)cc1,-4%,79µM*,50µM*,-18%,?,.
CC(=O)N(C(C)=O)N1C(=O)/C(=C/c2ccc(Cl)cc2)SC1=S,28µM*,25µM*,?,?,-34%,?
CN(C(=O)CSc1nc2cc(Cl)ccc2c(=O)n1Cc1ccco1)C1CCS(=O)(=O)C1 (configuration not stated),-6%,27%,?,-6%,9%,4%
COc1ccc(CNC(=O)CCCN2C(=O)CCn3nc(-c4cn(C)c5ccccc45)cc32)cc1,-7%,-7%,3%,14%,-8%[60.1 µM],.
Cc1ccc(OCC(=O)N/N=C/C=C/c2ccco2)c(Br)c1,-6%,50µM*,-23%,-24%,79µM*,-14%
C[C@@H]1OC(O[C@H]2[C@H](Oc3cc(O)c4c(=O)c(O)c(-c5ccc(O)cc5)oc4c3)O[C@H](CO)[C@@H](O)[C@@H]2O)[C@H](O)[C@H](O)[C@H]1O (some centres not stated),.,.,.,.,8%[60.1 µM],.
Nc1cc2c(cc1[N+](=O)[O-])OCCO2,-21%,23%,2%,2%,-2%,-14%
Cc1cc(NC2CCCCC2)nc(-n2nc(C)cc2C)n1,.,.,.,.,1%[60.1 µM],.
Cc1cc(-n2nnc3ccccc32)nc2ccccc12,-5%,89µM*,6%,1%,-24%,4%
Cc1c2c(=O)n(-c3nc4ccccc4s3)nc-2cc(O)n1Cc1ccccc1,45µM*,35µM*,?,?,?,-9%[11.6 µM]
COc1ccc(C2CC(=O)c3c(C)nc(N4CCN(C=O)CC4)nc3C2)c(OC)c1 (configuration not stated),-23%,-9%,-8%,14%,1%,.
O=C(COc1ccccc1[N+](=O)[O-])Nc1cccc(S(=O)(=O)NC2=NCCCCC2)c1,20µM*,79µM*,.,-9%,-34%,-29%
CCN(CC)C(=O)CC(c1cc(OC)c(OC)c(OC)c1)c1c(OC)cc(OC)c2ccc(=O)oc12 (configuration not stated),-2%,-24%,5%,-11%,-10%,-6%
O=S1(=O)c2ccccc2N(Cc2ccc(Cl)cc2F)c2ccccc21,-11%,23%,-10%,-1%,3%,.
CC(CNC(=O)c1ccc(Cn2c(=O)c3cccn3c3cccnc32)cc1)c1ccccc1 (configuration not stated),9%,10%,36%,-13%,-3%,.
CCc1ccc(/C=C2/SC(=S)N(CCCC(=O)Nc3ccccc3C(=O)O)C2=O)cc1,79µM*,-12%,50%,-17%,-28%,?
